# Data from PubChem BioAssay (EPA / NIEHS).
# Inconclusive results are not listed. A structure can be active in one record and inactive in another. Activity calls are given as the source filed them. Rule for the calls, unless noted: active = hit-call score of the fitted dose curve at least 0.9, where 1 is the maximum; inconclusive = response in the unintended direction; inactive = score below 0.9.
# Columns and labels:
# [1] = CCTE_Simmons_CellTiterGLO_HEK293T: Viability Assessment in CCTE's Assays for Thyroperoxidase (TPO) Inhibition, Simmons Lab (AID 2283665);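 for AC50: cells exposed to compound for 24 h before readout; actives reduce ATP signal below DMSO vehicle meaning cytotoxicity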
# Summary of the method: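 HEK293T cells in DMEM with 1% FBS were dosed with 8 concentrations (5 nM–87.5 uM final, 0.5% DMSO) for 24 hr at 37C; ATP content was read by CellTiter-Glo luminescence, loss-of-signal versus DMSO, three biological replicates.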
# [2] = molecular target: Luciferin 4-monooxygenase (Photinus pyralis) (UniProt P08659); test: CCTE_Simmons_QuantiLum_inhib_2: CCTE's Firefly Luciferase Inhibition Assay, Simmons Lab (AID 2283767);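 for AC50: potency for inhibitors that lower luciferase luminescence relative to DMSO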
# Chain of Luciferin 4-monooxygenase (Photinus pyralis) (P08659 whole entry, looked up): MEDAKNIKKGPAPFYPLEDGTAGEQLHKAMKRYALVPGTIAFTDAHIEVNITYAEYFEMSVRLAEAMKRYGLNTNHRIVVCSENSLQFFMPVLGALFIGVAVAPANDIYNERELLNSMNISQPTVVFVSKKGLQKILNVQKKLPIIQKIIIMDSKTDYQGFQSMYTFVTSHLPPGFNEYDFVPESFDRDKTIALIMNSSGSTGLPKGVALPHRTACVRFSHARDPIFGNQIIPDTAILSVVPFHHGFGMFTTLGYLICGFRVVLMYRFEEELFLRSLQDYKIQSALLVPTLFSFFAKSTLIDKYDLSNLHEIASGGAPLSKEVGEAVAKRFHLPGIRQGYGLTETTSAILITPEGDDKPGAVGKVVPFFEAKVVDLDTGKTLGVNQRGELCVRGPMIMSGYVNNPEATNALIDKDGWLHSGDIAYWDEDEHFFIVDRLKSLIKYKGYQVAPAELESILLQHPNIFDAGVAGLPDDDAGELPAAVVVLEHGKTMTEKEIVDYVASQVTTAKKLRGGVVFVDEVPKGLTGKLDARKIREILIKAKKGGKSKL
# Summary of the method: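 Recombinant firefly luciferase (5 ng/well, 200 mM potassium phosphate with 1 mg/ml BSA) was exposed to 8 concentrations from 5 nM to 87.5 uM (final, 0.5% DMSO) for 30 min at 37C in the dark. Loss of luminescence versus DMSO was read after injecting D-luciferin/ATP-analogue reagent.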
# [3] = ACEA_AR_agonist_AUC_viability: ACEA Biosciences xCELLigence Real-Time Cell Analysis on Androgen Receptor Agonism for Viability (AID 2283775);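 for AC50: viability read 80 hours after compound addition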
# Summary of the method: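 Read-out is area under the impedance curve at 80 h post-dose in 22Rv1 cells, with DMSO as baseline and signal loss taken as reduced viability. Compounds ran in duplicate from 100 uM final.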
# [4] = ACEA_ER_AUC_viability: ACEA Biosciences xCELLigence Real-Time Cell Analysis on Estrogen Receptor Agonism for Viability (AID 2283782);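 note: continuous compound exposure with impedance area under curve over 80 h; hit means loss of impedance signal meaning reduced cell growth or viability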
# Summary of the method: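 T-47D human breast cells in phenol red-free RPMI1640 with 10% charcoal-stripped FBS were dosed with an 8-point 1:4 dilution series from 100 uM top final concentration, in duplicate. Impedance-based growth was followed for 80 h; AUC analysed versus DMSO.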
# [5] = Tanguay_ZF_120hpf_TR_legacy: (Legacy) Oregon State University Tanguay Lab 120 Hour Post-fertilization zebrafish Assay for Touch Response (AID 2283667)
# Summary of the method: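 Tropical 5D wild-type zebrafish embryos were exposed statically in sealed, foil-covered plates at 28C until 120 hpf, with 0.64% (vol/vol) final DMSO. Touch response was scored as present or absent; embryos that died were not scored.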
# [6] = Tanguay_ZF_120hpf_ActivityScore_legacy: (Legacy) Oregon State University Tanguay Lab 120 Hour Post-fertilization zebrafish Assay Score for Activity (AID 2283742)
# Summary of the method: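 Tropical 5D wild-type zebrafish embryos, dechorionated with pronase at 4 hpf, were exposed singly from 6 hpf to 120 hpf statically at 28C in 0.64% DMSO. Malformations and mortality were scored as binary by brightfield, with the activity score combining 18 morphology components.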
# [7] = ACEA_AR_antagonist_AUC_viability: ACEA Biosciences xCELLigence Real-Time Cell Analysis on Androgen Receptor Antagonism for Viability (AID 2283776);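 note: 22Rv1 human prostate cancer cells growing on impedance electrode plates; area under impedance growth curve at 80 h after dosing as viability; hits lower the growth signal relative to DMSO meaning cytotoxicity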
# Summary of the method: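 Impedance read-out (RT-CES): area under growth curve at 80 h post-dose, loss of signal scored vs DMSO baseline. 22Rv1 cells; 8-pt 1:4 series, top 100 uM final, ≤0.5% DMSO; biological duplicate.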
# [8] = CEETOX_H295R_MTT_cell_viability: Viability Assessment in the CeeTox HT-H295R MTT Assay (AID 2283718; active = hit-call score of the fitted dose curve at least 0.9, where 1 is the maximum; inactive = score below 0.9;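 for AC50: curve fitted both ways so AC50 may mark viability loss or gain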)
# Summary of the method: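 H295R cells prestimulated 48 h with 10 uM forskolin, then exposed 48 h to test chemical (0.1% DMSO final). Viability by MTT (0.5 mg/ml, 4 h, 37 C), absorbance 570/650 nm; percent change versus DMSO, bidirectional fit.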
# [9] = STM_H9_OrnCyssISnorm_ratio: Stemina devTOX quickPredict H9 human embryonic stem cell (hESC)-based Assay for Ornithine (ORN):Cystine (CYSS) Ratio (AID 2283714)
# Summary of the method: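 Undifferentiated H9 hESCs were exposed to compound for 72h with media and chemical replaced every 24h. Final 24-h conditioned media were deproteinized and analysed by UPLC-HRMS. ORN and CYSS peak areas were normalized to C13 internal standards and the ratio taken versus 0.1% DMSO.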
# [10] = CCTE_Padilla_ZF_144hpf_TERATOSCORE: (Legacy) CCTE's 144 Hour Post-fertilization zebrafish Assay Teratoscore, Padilla Lab (AID 2283679; active = hit-call score of the fitted dose curve at least 0.9, where 1 is the maximum; inactive = score below 0.9;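 note: zebrafish embryos with chorions exposed by immersion from 6-8 hpf to 5 dpf with daily renewal; teratogenicity score from eye scoring of death hatching and malformations at 144 hpf; higher score means more developmental defects relative to DMSO baseline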)
# Summary of the method: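 Larvae scored by eye at 144 hpf for death, hatching and malformations after a day in clean Hanks'. Before that, daily-renewed exposure at 80 uM (0.4% DMSO, 26C) from roughly 6-8 hpf through 5 dpf, 4 embryos per chemical.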
# [11] = molecular target: zebrafish Estrogen Receptor (ESR1), esr1 (gene 259252) (UniProt P57717); test: ATG_zfER1_XSP1: Attagene TRANS-FACTORIAL Multi-Species (XSP1) HepG2 Assay for zebrafish Estrogen Receptor (ESR1) (AID 2283772)
# Chain of zebrafish Estrogen Receptor (ESR1), esr1 (gene 259252) (P57717 whole entry, looked up, the tested form may be a part): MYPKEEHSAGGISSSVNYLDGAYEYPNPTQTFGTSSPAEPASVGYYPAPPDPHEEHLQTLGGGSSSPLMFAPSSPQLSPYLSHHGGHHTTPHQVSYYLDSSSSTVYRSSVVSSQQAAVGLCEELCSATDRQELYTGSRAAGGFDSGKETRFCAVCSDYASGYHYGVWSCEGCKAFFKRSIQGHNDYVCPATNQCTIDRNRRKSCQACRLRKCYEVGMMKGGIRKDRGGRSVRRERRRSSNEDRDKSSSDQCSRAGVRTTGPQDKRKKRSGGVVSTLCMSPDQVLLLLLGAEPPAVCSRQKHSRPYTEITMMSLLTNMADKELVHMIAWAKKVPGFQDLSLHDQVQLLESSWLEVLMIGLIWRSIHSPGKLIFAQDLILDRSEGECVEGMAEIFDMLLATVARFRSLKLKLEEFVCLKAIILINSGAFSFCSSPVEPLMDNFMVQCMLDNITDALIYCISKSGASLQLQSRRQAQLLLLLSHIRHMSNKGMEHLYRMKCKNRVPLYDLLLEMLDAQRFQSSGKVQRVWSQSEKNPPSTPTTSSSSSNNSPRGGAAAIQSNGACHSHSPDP
# Summary of the method: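 Reporter mRNA induction, gauged via RT-PCR/capillary electrophoresis fluorescence relative to DMSO controls, in HepG2 cells transiently carrying GAL4-UAS reporter units; 24 h dosing.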
# [12] = tested on: frog Estrogen Receptor (ESR2), gene 100174814; test: ATG_frER2_XSP1: Attagene TRANS-FACTORIAL Multi-Species (XSP1) HepG2 Assay for frog Estrogen Receptor (ESR2) (AID 2283774)
# Summary of the method: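 HepG2 cells transiently transfected with GAL4-UAS multiplexed reporter units expressing chimeric NR-Gal4 proteins; reporter mRNA measured 24 h after dosing by RT-PCR, FAM labeling, HpaI digestion and capillary electrophoresis. Gain-of-signal relative to DMSO; 3 nM 6-alpha-fluorotestosterone present.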
# [13] = tested on: frog Estrogen Receptor (ESR1), gene 398734; test: ATG_frER1_XSP1: Attagene TRANS-FACTORIAL Multi-Species (XSP1) HepG2 Assay for frog Estrogen Receptor (ESR1) (AID 2283777)
# Summary of the method: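 Read-out: fluorescent reporter mRNA via RT-PCR, HpaI digestion and capillary electrophoresis, after 24 h chemical exposure of transiently transfected human HepG2 cells expressing exogenous NR-Gal4 chimeras. DMSO served as baseline for positive-direction fitting.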
# [14] = molecular target: chicken Estrogen Receptor (ESR1), ESR1 (gene 396099) (UniProt P06212); test: ATG_chERa_XSP1: Attagene TRANS-FACTORIAL Multi-Species (XSP1) HepG2 Assay for chicken Estrogen Receptor (ESR1) (AID 2283779)
# Chain of chicken Estrogen Receptor (ESR1), ESR1 (gene 396099) (P06212 whole entry, looked up, the tested form may be a part): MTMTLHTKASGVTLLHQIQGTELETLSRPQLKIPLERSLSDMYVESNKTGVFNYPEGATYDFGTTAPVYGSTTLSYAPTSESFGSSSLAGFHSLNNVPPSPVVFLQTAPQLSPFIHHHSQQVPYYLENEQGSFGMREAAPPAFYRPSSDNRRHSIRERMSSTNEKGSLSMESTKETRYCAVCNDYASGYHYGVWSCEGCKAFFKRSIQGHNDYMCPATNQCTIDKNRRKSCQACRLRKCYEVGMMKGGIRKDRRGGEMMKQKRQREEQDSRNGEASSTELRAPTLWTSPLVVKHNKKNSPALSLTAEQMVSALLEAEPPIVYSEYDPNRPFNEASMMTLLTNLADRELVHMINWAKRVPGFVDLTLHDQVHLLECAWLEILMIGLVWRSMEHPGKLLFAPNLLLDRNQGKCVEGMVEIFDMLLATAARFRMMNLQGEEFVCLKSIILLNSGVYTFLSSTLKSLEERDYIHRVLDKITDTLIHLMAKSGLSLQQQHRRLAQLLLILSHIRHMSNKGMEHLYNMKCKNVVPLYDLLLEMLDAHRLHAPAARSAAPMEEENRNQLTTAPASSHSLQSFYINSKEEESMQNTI
# Summary of the method: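 HepG2 cells transiently transfected with multiplexed GAL4-UAS reporter units expressing chimeric NR-Gal4 proteins; 3 nM 6-alpha-fluorotestosterone present. Reporter mRNA measured 24 h after dosing by RT-PCR, FAM labelling, HpaI digest and capillary electrophoresis; gain of signal versus DMSO.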
# [15] = tested on: turtle Estrogen Receptor (ESR1), gene 101933533; test: ATG_trERa_XSP1: Attagene TRANS-FACTORIAL Multi-Species (XSP1) HepG2 Assay for turtle Estrogen Receptor (ESR1) (AID 2283781)
# Summary of the method: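 HepG2 cells transiently transfected with GAL4-UAS reporter units and chimeric NR-Gal4 constructs, dosed for 24 h with 3 nM 6-alpha-fluorotestosterone present. Reporter mRNA was quantified by RT-PCR, fluorescent labelling and capillary electrophoresis, with gain of signal fitted relative to DMSO.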
# AR (gene 367) = AR (gene 367) (UniProt P10275); test: ACEA_AR_agonist_80hr: ACEA Biosciences xCELLigence Real-Time Cell Analysis on Androgen Receptor Agonism for Proliferation (AID 2283783);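 note: hits increase impedance growth signal above DMSO baseline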
# Chain of AR (gene 367) (P10275 whole entry, looked up): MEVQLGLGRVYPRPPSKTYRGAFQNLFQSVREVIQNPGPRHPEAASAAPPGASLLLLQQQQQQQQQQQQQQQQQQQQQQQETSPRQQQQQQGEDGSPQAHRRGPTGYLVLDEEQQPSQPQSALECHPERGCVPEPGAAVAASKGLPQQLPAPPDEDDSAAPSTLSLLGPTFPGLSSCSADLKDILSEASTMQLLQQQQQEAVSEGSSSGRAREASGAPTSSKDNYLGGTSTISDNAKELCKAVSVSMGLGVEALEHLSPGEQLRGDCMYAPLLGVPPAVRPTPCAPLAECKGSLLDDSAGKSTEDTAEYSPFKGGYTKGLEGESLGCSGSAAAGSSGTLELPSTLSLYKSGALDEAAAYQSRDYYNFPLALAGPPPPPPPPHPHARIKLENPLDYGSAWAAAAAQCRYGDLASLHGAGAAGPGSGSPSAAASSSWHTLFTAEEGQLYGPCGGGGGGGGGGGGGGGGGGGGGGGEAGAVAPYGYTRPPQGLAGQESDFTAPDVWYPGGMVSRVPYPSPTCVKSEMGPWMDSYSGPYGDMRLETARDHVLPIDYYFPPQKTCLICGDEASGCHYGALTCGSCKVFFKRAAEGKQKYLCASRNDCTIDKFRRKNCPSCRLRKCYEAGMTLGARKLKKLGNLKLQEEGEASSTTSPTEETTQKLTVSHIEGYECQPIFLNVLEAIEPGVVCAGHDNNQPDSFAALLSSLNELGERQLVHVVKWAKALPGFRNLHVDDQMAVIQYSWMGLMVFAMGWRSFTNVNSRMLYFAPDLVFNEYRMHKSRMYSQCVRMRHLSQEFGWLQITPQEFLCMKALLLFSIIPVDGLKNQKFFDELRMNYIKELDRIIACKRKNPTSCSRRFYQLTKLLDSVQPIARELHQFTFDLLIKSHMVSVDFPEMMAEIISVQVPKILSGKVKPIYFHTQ
# Summary of the method: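 22Rv1 human prostate cancer cells were seeded after preconditioning in assay medium and monitored overnight, then dosed in an eight-point 1:4 dilution series from 100 uM (≤0.5% DMSO). Impedance-based growth was read at 80 h, gain-of-signal versus DMSO.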
smiles,measurement,setting,value
CCCCCCCCOC(=O)c1ccc(O)cc1,AC50,[1],24.4 µM (active)
same,outcome,[2],inactive
same,outcome,[3],inactive
same,AC50,[4],24.7 µM (active)
C=C(C)C(N)=O,outcome,[5],inactive
same,outcome,[6],inactive
same,outcome,[3],inactive
same,outcome,[7],inactive
OCC=Cc1ccccc1,outcome,[8],inactive
same,outcome,[3],inactive
same,outcome,[7],inactive
c1ccc2scnc2c1,outcome,[1],inactive
same,AC50,[2],31.7 µM (active)
same,outcome,[2],inactive
same,outcome,[3],inactive
CC(=O)C1=C(C)[C@@H]2C[C@@]3(C1)[C@H](C)CC[C@H]3C2(C)C,outcome,[9],inactive
same,AC50,[8],50 µM (active)
same,outcome,[3],inactive
same,outcome,[7],inactive
C#C[C@]1(O)CC[C@H]2[C@@H]3CCc4cc(O)ccc4[C@H]3CC[C@@]21C,AC50,[1],37.5 µM (active)
same,outcome,[5],inactive
same,AC50,[10],5.77 µM (active)
same,outcome,[8],inactive
same,outcome,[6],inactive
same,outcome,[2],inactive
same,AC50,[11],0.000281 µM (active)
same,AC50,[12],0.000273 µM (active)
same,outcome,[3],inactive
same,AC50,[7],30.5 µM (active)
same,outcome,[7],inactive
same,AC50,[13],0.0393 nM (active)
same,AC50,[14],0.0617 nM (active)
same,AC50,[15],0.0403 nM (active)
COc1cc(OC)c2ccc(=O)oc2c1,outcome,[8],inactive
same,AC50,[3],0.94 µM (active)
same,AC50,[7],0.25 µM (active)
CCCCC/C=C\C=C\C(=O)OCC,AC50,[1],88.6 µM (active)
same,outcome,[2],inactive
same,AC50,[4],80.8 µM (active)
COc1ccccc1O,outcome,[1],inactive
same,outcome,[2],inactive
same,outcome,[7],inactive
CCCc1ccc(N)cc1,outcome,[1],inactive
same,outcome,[2],inactive
same,outcome,[3],inactive
same,outcome,[7],inactive
same,outcome,[4],inactive
Cc1cccc(O)c1,outcome,[1],inactive
same,outcome,[2],inactive
same,outcome,[3],inactive
same,outcome,[7],inactive
CC(C)(CO)CO,outcome,[3],inactive
same,outcome,[7],inactive
same,outcome,AR (gene 367),inactive
CCO[Si](CC)(OCC)OCC,outcome,[3],inactive
same,outcome,[4],inactive
O=S(=O)(O)c1cc(S(=O)(=O)O)c2c(N=Nc3ccccc3)c(O)ccc2c1,outcome,[7],inactive
CCCC[N+](C)(CCCC)CCCC,outcome,[3],inactive
same,outcome,[4],inactive
CCC(C)(C)C1CCC(OC)CC1 (stereo not drawn),outcome,[3],inactive
same,outcome,[7],inactive
same,outcome,[4],inactive
CC(O)CNCC(C)O (stereo not drawn),outcome,[7],inactive
C=CCOC(=O)/C=C\C(=O)OCC=C,AC50,[4],94.9 µM (active)
C=CC(=O)OCC(CO)(COC(=O)C=C)COC(=O)C=C,AC50,[4],2.64 µM (active)
CC(C)C(=O)c1ccccc1,outcome,[7],inactive
same,outcome,[4],inactive
CCC(C)(CCCC(C)C)OC(C)=O (stereo not drawn),outcome,[3],inactive
same,outcome,[4],inactive
CC(O)CN (stereo not drawn),outcome,[3],inactive
same,outcome,[7],inactive
same,outcome,[4],inactive
C1CCCNCC1,outcome,[7],inactive
C=CC(O)CCCCC (stereo not drawn),outcome,[7],inactive
CCCCOCCOC(=O)c1ccccc1C(=O)OCCOCCCC,outcome,[4],inactive
O=C(O)c1cc2ccccc2cc1O,outcome,[4],inactive
C=CCOCC(O)CO (stereo not drawn),outcome,[4],inactive
CC(C)(C)C1CCC(O)CC1 (stereo not drawn),outcome,[3],inactive
same,outcome,[4],inactive
C=CCCCCCCCCC(=O)OCC,outcome,[3],inactive
same,outcome,[7],inactive
same,outcome,[4],inactive
OCCN1CCOCC1,outcome,[4],inactive
CC(CCO)CC(C)(C)C (stereo not drawn),outcome,[3],inactive
same,outcome,[7],inactive
same,outcome,[4],inactive
CC12CCC(C1)C(C)(C)C2O (stereo not drawn),outcome,[3],inactive
same,outcome,[7],inactive
same,outcome,[4],inactive
CCC(C)C1CCCCC1=O (stereo not drawn),outcome,[3],inactive
same,outcome,[7],inactive
same,outcome,[4],inactive
CCCCCCC(C)O (stereo not drawn),outcome,[7],inactive
CCCCCCCCCCO[C@@H]1O[C@H](CO)[C@@H](O)[C@H](O)[C@H]1O,outcome,[3],inactive
same,outcome,[7],inactive
same,AC50,[4],80.3 µM (active)
CC(=O)C1C(=O)C=C(C)OC1=O (stereo not drawn),outcome,[3],inactive
same,outcome,[7],inactive
same,outcome,[4],inactive
CCCCCCCC(=O)N(C)C,outcome,[7],inactive
CCCCCC#CC(=O)OC,AC50,[4],50 µM (active)
CC(=O)OC(C)(C)C1CC=C(C)CC1 (stereo not drawn),outcome,[3],inactive
same,outcome,[7],inactive
same,AC50,[4],79 µM (active)
CCC(=O)OC(C)(C)C1CC=C(C)CC1 (stereo not drawn),outcome,[7],inactive
same,outcome,[4],inactive
c1ccc(Cc2ccccc2)cc1,outcome,[3],inactive
same,AC50,[7],9.27 µM (active)
same,outcome,[4],inactive
CCCCCC1CCC(=O)O1 (stereo not drawn),outcome,[3],inactive
same,outcome,[7],inactive
same,outcome,[4],inactive
CCCCCCCCOC(C)=O,outcome,[3],inactive
same,outcome,[7],inactive
same,outcome,[4],inactive
CN(C)C,outcome,[3],inactive
same,outcome,[4],inactive
CC(=O)c1ccc(O)cc1,outcome,[3],inactive
same,outcome,[4],inactive
CCCCC(CC)COCCO (stereo not drawn),outcome,[3],inactive
same,outcome,[7],inactive
same,outcome,[4],inactive
CCCO[Si](OCCC)(OCCC)OCCC,outcome,[7],inactive
CC(=O)OCC=C(C)CCC=C(C)CCC=C(C)C,outcome,[4],inactive
CN(C)CCC=C1c2ccccc2CCc2ccccc21,AC50,[4],26.2 µM (active)
CC1COC(=O)O1 (stereo not drawn),outcome,[7],inactive
same,outcome,[4],inactive
same,outcome,AR (gene 367),inactive
